# Measured values from ChEMBL document CHEMBL1961873, “Compounds: GSK PKIS; Assays: Nanosyn kinase panel” (2012).
# Key:
# [1] = molecular target: T1, Tyrosine-protein kinase receptor TYRO3 (Homo sapiens) (UniProt Q06418); conditions: at 1 µM
# T1 sequence (whole entry): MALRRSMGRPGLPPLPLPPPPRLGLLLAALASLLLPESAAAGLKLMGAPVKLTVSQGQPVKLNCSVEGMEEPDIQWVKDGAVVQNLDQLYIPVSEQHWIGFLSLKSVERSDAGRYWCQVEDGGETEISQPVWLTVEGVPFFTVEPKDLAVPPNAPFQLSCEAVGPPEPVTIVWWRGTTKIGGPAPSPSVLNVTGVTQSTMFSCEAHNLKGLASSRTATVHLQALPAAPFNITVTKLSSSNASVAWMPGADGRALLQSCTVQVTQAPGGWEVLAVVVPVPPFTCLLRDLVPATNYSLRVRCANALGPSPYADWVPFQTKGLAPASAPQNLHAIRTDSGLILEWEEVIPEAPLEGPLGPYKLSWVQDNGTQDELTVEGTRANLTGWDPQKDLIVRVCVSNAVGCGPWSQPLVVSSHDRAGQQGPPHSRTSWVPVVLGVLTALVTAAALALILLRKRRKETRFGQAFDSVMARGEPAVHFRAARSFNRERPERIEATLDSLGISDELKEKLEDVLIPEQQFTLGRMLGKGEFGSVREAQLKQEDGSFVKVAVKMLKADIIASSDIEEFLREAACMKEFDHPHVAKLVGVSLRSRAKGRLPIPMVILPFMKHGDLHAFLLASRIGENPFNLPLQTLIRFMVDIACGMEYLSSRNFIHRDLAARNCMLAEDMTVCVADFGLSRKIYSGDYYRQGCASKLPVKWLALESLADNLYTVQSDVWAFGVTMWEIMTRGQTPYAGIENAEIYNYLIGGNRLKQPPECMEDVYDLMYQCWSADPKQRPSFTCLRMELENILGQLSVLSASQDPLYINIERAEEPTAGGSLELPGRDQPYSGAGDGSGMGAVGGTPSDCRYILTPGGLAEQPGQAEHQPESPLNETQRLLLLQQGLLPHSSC
# [2] = molecular target: Tyrosine-protein kinase Yes (Homo sapiens) (UniProt P07947); conditions: at 0.1 µM
# [3] = molecular target: Tyrosine-protein kinase Yes (Homo sapiens) (UniProt P07947); conditions: at 1 µM
# [4] = molecular target: T2, Tyrosine-protein kinase ZAP-70 (Homo sapiens) (UniProt P43403); conditions: at 0.1 µM
# T2 sequence (whole entry): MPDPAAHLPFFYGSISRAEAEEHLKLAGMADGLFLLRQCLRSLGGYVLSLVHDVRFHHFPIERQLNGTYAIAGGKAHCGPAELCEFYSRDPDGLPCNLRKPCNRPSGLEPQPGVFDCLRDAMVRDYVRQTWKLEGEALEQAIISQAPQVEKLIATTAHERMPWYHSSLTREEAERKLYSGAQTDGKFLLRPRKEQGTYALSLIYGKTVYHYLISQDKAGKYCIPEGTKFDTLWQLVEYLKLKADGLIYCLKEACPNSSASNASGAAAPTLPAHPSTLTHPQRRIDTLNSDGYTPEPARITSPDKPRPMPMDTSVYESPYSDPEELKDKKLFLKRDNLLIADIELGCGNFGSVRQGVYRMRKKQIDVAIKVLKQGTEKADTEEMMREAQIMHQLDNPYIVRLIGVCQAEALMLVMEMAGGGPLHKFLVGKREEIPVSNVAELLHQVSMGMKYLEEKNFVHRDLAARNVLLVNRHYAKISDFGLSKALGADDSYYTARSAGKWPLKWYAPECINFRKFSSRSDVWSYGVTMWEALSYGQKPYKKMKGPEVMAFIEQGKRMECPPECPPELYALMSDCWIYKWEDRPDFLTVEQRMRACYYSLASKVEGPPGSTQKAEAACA
# [5] = molecular target: T2, Tyrosine-protein kinase ZAP-70 (Homo sapiens); conditions: at 1 µM
# [6] = molecular target: Serine/threonine-protein kinase B-raf (Homo sapiens) (UniProt P15056); conditions: at 0.1 µM
# [7] = molecular target: Serine/threonine-protein kinase B-raf (Homo sapiens) (UniProt P15056); conditions: at 1 µM
# [8] = test system: Serine/threonine-protein kinase B-raf (Homo sapiens), P15056 [V600E]; conditions: at 0.1 µM
# [9] = test system: Serine/threonine-protein kinase B-raf (Homo sapiens), P15056 [V600E]; conditions: at 1 µM
# [10] = molecular target: RAF proto-oncogene serine/threonine-protein kinase (Homo sapiens) (UniProt P04049); conditions: at 0.1 µM;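 further: values are mean CRAF kinase inhibition from profiling of the GSK Published Kinase Inhibitor Set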
# Sequence of RAF proto-oncogene serine/threonine-protein kinase (Homo sapiens) (P04049 whole entry): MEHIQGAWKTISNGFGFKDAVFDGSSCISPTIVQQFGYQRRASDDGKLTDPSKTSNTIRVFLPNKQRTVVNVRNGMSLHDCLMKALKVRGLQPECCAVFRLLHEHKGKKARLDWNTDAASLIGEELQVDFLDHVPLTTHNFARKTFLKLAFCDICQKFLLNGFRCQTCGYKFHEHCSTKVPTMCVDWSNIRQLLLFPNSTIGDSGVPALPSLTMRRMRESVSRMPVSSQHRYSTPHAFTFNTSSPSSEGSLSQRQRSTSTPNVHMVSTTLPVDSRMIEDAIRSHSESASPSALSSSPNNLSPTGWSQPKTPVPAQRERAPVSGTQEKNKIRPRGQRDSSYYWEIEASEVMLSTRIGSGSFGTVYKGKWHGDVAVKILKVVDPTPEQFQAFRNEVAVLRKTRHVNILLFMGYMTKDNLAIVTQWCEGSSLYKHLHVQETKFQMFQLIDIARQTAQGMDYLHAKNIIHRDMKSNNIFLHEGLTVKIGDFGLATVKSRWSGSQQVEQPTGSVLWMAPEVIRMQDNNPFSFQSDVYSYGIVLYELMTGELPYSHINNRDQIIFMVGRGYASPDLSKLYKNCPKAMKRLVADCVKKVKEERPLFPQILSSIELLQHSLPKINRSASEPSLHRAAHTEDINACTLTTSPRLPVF
# Sequence of Serine/threonine-protein kinase B-raf (Homo sapiens), P15056 [V600E] (P15056 whole entry V600E): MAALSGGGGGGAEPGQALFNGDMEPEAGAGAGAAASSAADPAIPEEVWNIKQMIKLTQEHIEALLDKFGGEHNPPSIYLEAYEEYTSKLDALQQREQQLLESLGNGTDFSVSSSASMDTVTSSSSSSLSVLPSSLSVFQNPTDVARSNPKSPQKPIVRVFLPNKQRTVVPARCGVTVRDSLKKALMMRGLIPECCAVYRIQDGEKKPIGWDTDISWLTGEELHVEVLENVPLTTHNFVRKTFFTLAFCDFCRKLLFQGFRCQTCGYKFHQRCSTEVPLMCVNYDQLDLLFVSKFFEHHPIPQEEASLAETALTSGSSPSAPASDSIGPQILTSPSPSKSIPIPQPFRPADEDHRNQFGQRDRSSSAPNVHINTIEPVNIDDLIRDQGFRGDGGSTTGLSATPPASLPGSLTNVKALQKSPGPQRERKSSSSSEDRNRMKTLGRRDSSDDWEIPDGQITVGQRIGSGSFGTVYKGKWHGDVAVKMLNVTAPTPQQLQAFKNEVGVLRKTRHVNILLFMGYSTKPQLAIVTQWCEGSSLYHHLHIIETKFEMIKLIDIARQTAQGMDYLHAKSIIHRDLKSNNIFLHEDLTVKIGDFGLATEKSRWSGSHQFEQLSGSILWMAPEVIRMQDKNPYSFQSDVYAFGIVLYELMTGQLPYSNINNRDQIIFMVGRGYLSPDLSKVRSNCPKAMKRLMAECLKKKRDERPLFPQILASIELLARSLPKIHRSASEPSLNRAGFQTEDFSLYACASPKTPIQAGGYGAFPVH
# Sequence of Serine/threonine-protein kinase B-raf (Homo sapiens) (P15056 whole entry): as the sequence (P15056 whole entry V600E) above, with E600V counted along it
# Sequence of Tyrosine-protein kinase Yes (Homo sapiens) (P07947 2-543 limits assumed): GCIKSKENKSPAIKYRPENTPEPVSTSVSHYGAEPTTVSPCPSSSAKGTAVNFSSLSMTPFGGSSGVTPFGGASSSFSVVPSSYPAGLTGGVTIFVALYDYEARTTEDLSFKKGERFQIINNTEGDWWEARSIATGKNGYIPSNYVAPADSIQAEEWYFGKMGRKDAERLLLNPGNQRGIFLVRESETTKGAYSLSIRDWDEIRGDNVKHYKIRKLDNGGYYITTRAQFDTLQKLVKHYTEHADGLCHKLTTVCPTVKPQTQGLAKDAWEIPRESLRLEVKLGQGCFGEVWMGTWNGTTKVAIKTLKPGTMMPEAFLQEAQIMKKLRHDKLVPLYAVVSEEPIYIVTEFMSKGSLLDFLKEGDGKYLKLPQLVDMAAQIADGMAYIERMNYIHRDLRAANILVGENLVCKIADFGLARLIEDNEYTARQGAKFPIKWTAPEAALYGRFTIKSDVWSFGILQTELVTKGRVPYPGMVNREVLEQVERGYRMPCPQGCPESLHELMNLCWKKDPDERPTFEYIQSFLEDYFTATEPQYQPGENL
SMILES,inhibition [1] [%],inhibition [2] [%],inhibition [3] [%],inhibition [4] [%],inhibition [5] [%],inhibition [6] [%],inhibition [7] [%],inhibition [8] [%],inhibition [9] [%],inhibition [10] [%]
COc1ccc(-c2nn3ncccc3c2-c2ccnc(Nc3ccc(F)c(F)c3)n2)cc1,6.24,39.5,85.2,2.54,1.2,5.72,5.29,4.54,3.83,0.22
COc1cc(N2CCN(C(C)C)CC2)ccc1Nc1nc(Nc2cccc(F)c2C(=O)O)c2cc[nH]c2n1,3.99,1.69,8.64,2.69,7.8,6.1,7.89,6.27,7.5,1.76
CC1(C)CC(n2cnc(-c3ccc(F)cc3)c2-c2ccnc(N)n2)CC(C)(C)N1,5.65,0.2,7.25,0.52,2.37,1.97,1.13,1.52,0.8,6.47
CS(=O)(=O)CCNCc1ccc(-c2ccc3ncnc(Nc4ccc(OCc5ccccc5)cc4)c3c2)o1,4.25,9.54,42.1,0.98,2.51,4.6,6.13,3.8,3.33,-0.67
CN(C)CCNC(=O)Nc1ccc(N(C)c2ccnc(Nc3ccc(CS(C)(=O)=O)cc3)n2)cc1,5.87,0.55,2.71,1.7,1.48,4.53,5.12,5.5,6.71,-0.51
Cc1ccc(-c2cc3c(NC(=O)C4CC4)ncnc3o2)cc1,47.8,6,23.7,1.07,3.18,4.57,4.6,4.47,4.89,-0.84
N#Cc1cccc(Nc2ncc(-c3ccccc3)o2)c1,6.8,2.87,17.7,0.3,1.57,3.08,3.51,3.18,4.57,-1.08
CNC(=O)c1ncccc1Nc1nc(Nc2cc3c(cc2OC)CCCN3C(=O)CN(C)C)nc2[nH]ccc12,5.61,0.73,-1.63,-0.5,2.99,4.31,4.44,5.35,9.32,-1.22
c1cnn2ncc(-c3ccnc(NCCCN4CCOCC4)n3)c2c1,2.64,2.68,0.1,2.13,2.9,5.35,7.07,5.41,5.03,2.81
Fc1ccc(Nc2nccc(-c3c(-c4ccc(C(F)(F)F)cc4)nn4ncccc34)n2)cc1F,1.88,-0.6,1.12,2.29,2.38,3.42,6.75,3.45,6.03,4.84
NC(=O)c1ccc2c(-c3ccnc(NCCCO)n3)c(-c3ccc(F)cc3)nn2c1,3.98,2.77,10.9,1.7,1.63,10.9,22.2,9.67,19.7,-3.29
O=C(Nc1n[nH]c2nnc(-c3cccnc3)cc12)C1CC1,1.65,1.69,7.01,-1.5,2.36,0.25,2.61,1.02,3.66,-2.58
CN1CCC(n2cnc(-c3ccc(F)cc3)c2-c2ccnc(NCCO)n2)CC1,5.81,2.55,8.81,2.9,-0.3,5.28,8.68,4.16,8.41,-1.57
CNC(=O)c1cncc(/C=C/c2ccccc2C)c1,3.96,4.29,9.93,1.58,2.36,6.43,7.91,6.48,6.88,5.82
COc1cc(N2CCN(C(C)C)CC2)ccc1Nc1nc(Nc2cccc3ncccc23)c2cc[nH]c2n1,-0.92,-0.19,1.79,-0.91,-0.16,-0.4,0.61,0.32,1.11,0.02
